Screening data deposited in PubChem by National Center for Advancing Translational Sciences (NCATS).
HEK cytotox: cytotoxic compounds in HEK 293 cells; AID 1345083; Potency, µM (series often up to 115 µM), inactives show top-dose activity change, negative = cytotoxicity, hits mostly inhibitors; 6.6% of 94,000 active; HEK 293 viability, ATP luminescence (CellTiter-Glo), 48-72 h; note: nearly all actives have a fitted effect of over 60% in size
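HEK 293 cells at 250 cells/well were exposed to compounds by pintool transfer for 48 or 72 hr at 37 degree Celsius, 5% CO2. Viability was read as ATP-coupled luminescence with CellTiter-Glo after 10 min at room temperature.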
hNpr1 antagonist: blocks ANP-stimulated signaling of human Npr1 receptor; P16066; HEK293 hNpr1 GloSensor cGMP, ANP-stimulated luminescence; Potency, µM (series often up to 46.3 µM), for inactives: at the highest dose activity change, negative = inhibition, most hits filed as inhibitors; 1.6% of 76,000 active; calls by dose curve; note: nearly all actives have a fitted effect of over 60% in size
Target sequence (P16066 whole entry, looked up): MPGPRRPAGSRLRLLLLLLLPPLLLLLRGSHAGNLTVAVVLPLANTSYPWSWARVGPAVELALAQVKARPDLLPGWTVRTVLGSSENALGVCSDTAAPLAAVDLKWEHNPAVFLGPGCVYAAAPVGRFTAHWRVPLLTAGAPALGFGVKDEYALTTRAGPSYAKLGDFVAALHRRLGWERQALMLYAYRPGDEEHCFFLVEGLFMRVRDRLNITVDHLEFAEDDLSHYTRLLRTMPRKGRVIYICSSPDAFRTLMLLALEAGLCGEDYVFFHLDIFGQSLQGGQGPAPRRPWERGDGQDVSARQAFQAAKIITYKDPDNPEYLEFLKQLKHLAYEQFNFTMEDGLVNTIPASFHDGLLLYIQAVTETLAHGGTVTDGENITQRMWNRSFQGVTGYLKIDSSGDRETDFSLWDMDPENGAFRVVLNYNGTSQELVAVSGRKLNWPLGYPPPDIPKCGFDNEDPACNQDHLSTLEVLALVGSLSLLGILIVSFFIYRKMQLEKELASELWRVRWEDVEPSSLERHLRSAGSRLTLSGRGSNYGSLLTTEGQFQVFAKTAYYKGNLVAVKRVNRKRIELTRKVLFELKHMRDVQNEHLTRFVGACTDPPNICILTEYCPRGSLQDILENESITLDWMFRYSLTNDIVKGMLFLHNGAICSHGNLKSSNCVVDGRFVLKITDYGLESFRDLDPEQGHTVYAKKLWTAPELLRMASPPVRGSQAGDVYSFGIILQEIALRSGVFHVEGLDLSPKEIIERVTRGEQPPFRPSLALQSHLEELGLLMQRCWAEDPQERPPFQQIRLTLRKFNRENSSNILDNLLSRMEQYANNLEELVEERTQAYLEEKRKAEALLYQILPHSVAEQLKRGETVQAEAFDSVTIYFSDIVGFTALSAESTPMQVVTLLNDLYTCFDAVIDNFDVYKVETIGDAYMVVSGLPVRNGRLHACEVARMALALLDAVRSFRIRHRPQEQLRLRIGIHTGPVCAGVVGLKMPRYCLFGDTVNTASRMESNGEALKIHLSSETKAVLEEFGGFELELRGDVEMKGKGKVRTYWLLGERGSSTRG
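Compound pre-incubated 30 min at room temperature on GloSensor-loaded HEK293 cells stably carrying hNpr1 and the pGS-40F cGMP biosensor. Stimulation uses hNppA at 0.1 nM final; luminescence is taken at baseline and 20 min post-agonist.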
Luciferase inh: inhibitors of firefly (Photinus pyralis) luciferase | purified P. pyralis luciferase, luminescence, biochemical | 2.5% of 76,000 active | AID 1347043 | P08659 | Potency, µM (series often up to 115 µM), actives largely listed as inhibitors; note: nearly all actives have a fitted effect of over 65% in size
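Luminescence read by CCD imager after adding enzyme (10nM final) to wells holding compound, titrated in qHTS. Substrates 10uM each D-luciferin and ATP; buffer 50mM Tris acetate pH 7.5, 10mM Mg acetate, Tween-20, BSA.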
NIH3T3 tox: cytotoxic compounds in NIH 3T3 cells | AID 1345082 | Potency, µM (titrated, usually from 96.7 µM), for inactives: at the highest dose activity change, negative = cytotoxicity, actives largely listed as inhibitors | 4.3% of 94,000 active | NIH 3T3 viability, CellTiter-Glo ATP luminescence, 48-72 h; note: nearly all actives have a fitted effect of over 55% in size
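Cells were seeded at 400 per well, treated with pin-transferred compound, and kept 48 or 72 hr at 37 °C before CellTiter-Glo addition and luminescence imaging of cellular ATP.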
GPT2 inhibitor: blocks human glutamate pyruvate transaminase 2; AID 1671188; Recombinant GPT2, coupled pyruvate oxidase/HRP Amplex Red fluorescence; Potency, µM (titrated, usually from 57.7 µM), without a hit: at the highest dose activity change, negative = inhibition, hits mostly inhibitors; Q8TD30; 0.25% of 100,000 active; note: nearly all actives have a fitted effect of over 60% in size
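Fluorescence of coupled pyruvate oxidase/HRP/Amplex Red system (50uM Amplex, 30 min, dark) reports pyruvate formed by GPT2. Enzyme reaction: 10ng/uL GPT2, 2mM L-alanine, 250uM a-KG, 30 min room temperature, pH 7.5; 50uM AOA control.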
* marks the source's active call; other numbers are inactive results; i = inactive; u = inconclusive; x = no result shown; [ ] = remark or other dose. A selection: hits, their analogues and other compounds. The true share with any hit is near 10%. Unless noted, calls come from the whole dose curve; as a rule, active = well fitted curve in the direction sought with a large enough effect; inconclusive = small, poorly fitted or top-dose-only effect, or another doubt; inactive = no such curve, though single readings can be large; an effect the other way counts as inactive or inconclusive. % is set by controls: 0 for no effect and ±100 for the full control effect; potency is the fitted concentration of half-maximal effect.

SMILES	HEK cytotox	hNpr1 antagonist	Luciferase inh	NIH3T3 tox	GPT2 inhibitor
CC[C@H]1CN2CC[C@H]1C[C@@H]2CNC(=O)Nc1ccc(Oc2ccccc2)cc1	25µM*	-8%[70.6 µM]	i	28µM*	u
CN1CCN(C[C@H]2CN3CC[C@H]2C[C@@H]3CNS(=O)(=O)c2ccccc2)CC1	-4%[172 µM]	3%[70.6 µM]	i	-23%[174 µM]	2%[88.5 µM]
COc1cc2c(cc1OC1CCCC1)NC(=O)C21CCN(Cc2cccnc2)CC1	100µM*	-8%[70.6 µM]	i	u	-3%[88.5 µM]
C=C[C@H]1CN2CC[C@H]1C[C@@H]2CNC(=O)Nc1ccc(Br)cc1	56µM*	-6%[70.6 µM]	i	u	-3%[88.5 µM]
Cn1nc(C(=O)NCC2(C)CCOCC2)c2ccccc21	8%	1%	i	i	-13%
Cn1nc(C2CCCCC2)cc1[C@H]1CN2CC[C@H]1C[C@@H]2CNC(=O)COc1ccccc1	45µM*	0%	i	u	i
Cn1nc(-c2ccc3ccccc3c2)cc1[C@H]1CN2CC[C@H]1C[C@@H]2CNC(=O)Nc1cccc(C#N)c1	u	4%	i	45µM*	i
CCOC(=O)[C@H]1CN(C(=O)Cc2ccccc2)[C@]2(C)C(=O)N(CCOC(C)=O)c3ccccc3[C@H]12	u	x	x	-22%[46.1 µM]	i
NCC(O)c1cc(O)c(O)cc1F (stereo not given)	x	x	x	x	10µM*
O=C(C1CCC1)N1[C@H]2CC[C@@H]1c1cnc(-c3ccccc3)nc1C2	u	u	i	-21%	i
C=C[C@H]1CN2CC[C@H]1C[C@@H]2CNC(=O)COCC(=O)O	0%[230 µM]	3%[70.6 µM]	i	u	3%[88.5 µM]
CC(C)[C@H]1C(=O)N[C@H](CO)Cc2c[nH]c3cccc(c23)N1C	x	x	x	x	15µM*
CCCCCOc1cc2c(cc1-c1cc(/C=C/C(=O)O)ccc1O)C(C)(C)CCC2(C)C	x	x	x	x	1%
COc1ccc(CC(=O)N2CCCN(CCn3nc4n(c3=O)CCCC4)CC2)cc1	-2%	x	x	-25%	x
COc1cc2c(cc1CCc1ccccc1)N([S+](=O)([O-])c1ccc3c(c1)CCO3)CC21CCN(C(C)=O)CC1	u	-3%	i	25µM*	-11%
COc1cc2c(cc1OCc1ccccc1)N(C(=O)CC(C)C)CC21CCN(C)CC1	100µM*	4%[70.6 µM]	i	50µM*	3%[88.5 µM]
CC[C@H]1CN2CC[C@H]1C[C@@H]2CNC(=O)c1ccc2ccccc2c1	u	-12%[70.6 µM]	i	u	4%[88.5 µM]
C/C=C(\C)C(=O)OC1CC2C(C)(C)OC(=O)CC(OC(C)=O)C2(C)C2CC(OC(=O)C(C)C)C3(C)C(c4ccoc4)CC4OC43C12C (stereo not given)	x	x	x	x	-1%[17.1 µM]
COc1ccc(S(=O)(=O)NC[C@H]2C[C@@H]3CCN2C[C@@H]3CN(C)c2ccccc2)cc1	u	1%[70.6 µM]	i	35µM*	3%[88.5 µM]
CCOC(=O)[C@H]1CN(C(=O)CC2CCCC2)[C@]2(C)C(=O)Nc3ccccc3[C@H]12	u	x	x	u	-19%[27.3 µM]
O=C(Nc1cccc(C(F)(F)F)c1)OC[C@H]1C[C@@H]2CCN1C[C@@H]2c1cc(C2CCCC2)nc(-c2ccncc2)n1	4µM*	u	i	u	5%
Cn1nc(-c2ccc3ccccc3c2)cc1[C@H]1CN2CC[C@H]1C[C@@H]2COC(=O)Nc1cccc(C(F)(F)F)c1	79µM*	4%	i	u	i
COc1cc2c(cc1OCc1ccccc1)NC(=O)C21CCN(Cc2c(C)noc2C)CC1	25µM*	u	u	u	-21%
CCOC(=O)[C@H]1CN(C(=O)c2ccc(Cl)cc2)[C@]2(C)C(=O)N(C)c3ccccc3[C@H]12	u	x	x	-29%[46.1 µM]	-9%[27.3 µM]
C#C[C@H]1CN2CC[C@H]1C[C@@H]2CNC(=O)Nc1ccc(C(C)=O)cc1	u	4%[70.6 µM]	i	u	5%[88.5 µM]
SMILES	HEK cytotox	hNpr1 antagonist	Luciferase inh	NIH3T3 tox	GPT2 inhibitor
COc1cc2c(cc1OCc1ccccc1)N(C(=O)COc1ccccc1)CC21CCN(C)CC1	28µM*	0%	i	22µM*	i
Cn1nc(-c2ccccc2)cc1[C@H]1CN2CC[C@H]1C[C@@H]2CNC(=O)Nc1ccccc1	50µM*	0%[70.6 µM]	i	50µM*	1%[88.5 µM]
CC(=O)c1ccc(NC(=O)OC[C@H]2C[C@@H]3CCN2C[C@@H]3c2cc(C3CCCC3)nc(-c3ccncc3)n2)cc1	32µM*	-17%	i	22µM*	u
COc1cc2c(cc1OCc1ccccc1)N(C(=O)CC1CC1)CC21CCN(C)CC1	112µM*	12%[70.6 µM]	i	79µM*	i
Cn1nc(-c2ccccc2)cc1[C@H]1CN2CC[C@H]1C[C@@H]2CNS(=O)(=O)c1cccs1	u	-16%[70.6 µM]	i	u	i
Cc1nc(-c2ccccc2Br)cc([C@H]2CN3CC[C@H]2C[C@@H]3CNC(=O)Nc2ccc(Cl)cc2)n1	22µM*	-6%	i	35µM*	1%
COc1ccc(-c2cc([C@H]3CN4CC[C@H]3C[C@@H]4CNS(=O)(=O)c3ccccc3)n(C)n2)cc1OC	u	-2%	i	u	i
COc1ccc(-c2cc([C@H]3CN4CC[C@H]3C[C@@H]4COC(=O)Nc3ccccc3)n(C)n2)cc1	u	-6%	i	20µM*	i
O=c1ccc(-c2cccs2)c2n1C[C@H]1C[C@@H]2CN(S(=O)(=O)c2cccs2)C1	-13%[172 µM]	-9%[70.6 µM]	i	-26%[174 µM]	u
COCCOCC(=O)N1[C@H]2CC[C@@H]1c1cnc(-c3ccc(F)cc3)nc1C2	-15%	-10%	i	u	-29%
CC(=O)c1cccc(NC(=O)OC[C@H]2C[C@@H]3CCN2C[C@@H]3c2cc(C3CCCC3)nc(C)n2)c1	14µM*	-8%	i	u	0%
CCOC(=O)[C@H]1CN(C(=O)COc2ccccc2)[C@]2(C)C(=O)N(CC3CC3)c3ccccc3[C@H]12	u	x	x	u	2%[27.3 µM]
CCOC(=O)[C@H]1CN(C(=O)CCc2ccccc2)[C@]2(C)C(=O)N(CCOC(C)=O)c3ccccc3[C@H]12	89µM*	x	x	-29%	x
